Source: PubChem BioAssay (NCI)
This is part of a sample that, as a whole, favours compounds with a hit. Of some 83,000 tested, about 20% had one in any assay.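 Growth was measured after 48 h exposure to one concentration of compound in 96-well plates. Values under 10 count as active.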 Unmarked numbers belong to inactive results. Activity calls are given as the source filed them.

System: OVCAR-5 ovarian
Test: NCI-60 one-dose screen, 48 h (100 = growth as untreated, 0 = no growth, -100 = all killed)
Settings: 10 µM unless noted
Protocol: Growth inhibition of the OVCAR-5 human tumor cell line is measured as a screen for anti-cancer activity. Cells are grown in 96 well plates and exposed to the test compound for 48 hours. Compounds are tested at a single concentration, which is 10^-5 M for most compounds. The reported endpoint is percent growth (GI% or GIPRCNT), where numbers from 0 - 100% represent growth inhibition, and numbers from -100% - 0 represent cell death. For example, a value of 40 represents 60% growth inhibition. A value of 0 means no net growth occurred over the course of the experiment. A value of -40 indicates 40% of cells at the beginning of the experiment died by the end of the experiment. A value of -100 means all cells are dead at the end of the experiment.
NCI-60 Human Tumor Cell Lines Screen was performed using the standard one-dose NCI protocol, which is described in more detail at https://dtp.cancer.gov/discovery_development/nci-60/default.htm.
Compounds with GIPRCNT values below 10 were considered active. Activity score was based on GIPRCNT using the following formula: […]
Score is 0 for GIPRCNT values of 100 or above, 50 for GIPRCNT values of 0, and 100 for GIPRCNT values of -100.

Row | SMILES | growth
1 | CN(C)c1ccc(/C=N/Nc2nc(N/N=C/c3ccc(N(C)C)cc3)nc(N3CCOCC3)n2)cc1 | 110%
2 | C/C(=C(/c1ccc(O)cc1)c1ccc(OCCN2CCCCCC2)cc1)c1ccccc1 | 63.3%
3 | O=C1c2c(c3c4cc(Br)ccc4[nH]c3c3ccc4ccccc4c23)C(=O)N1CCN1CCNCC1 | 113%
4 | Cc1cc(NS(=O)(=O)c2ccc(-c3cnc(C4CC4)o3)cc2)ccc1I | 54.6%
5 | CCC(=O)Nc1ccc(-c2nc(-c3cccc(O)c3)c(-c3ccnc(Br)c3)[nH]2)cc1 | 92.9%
6 | O=C(Nc1ccccc1)Nc1nc2ccc([N+](=O)[O-])cc2s1 | 12.1%
7 | COc1ccc(N)cc1C(=O)Nc1cccc(-c2cc(=O)c3c(OC)c(OC)c(OC)cc3o2)c1 | 94.8%
8 | CS(=O)c1nccc(-c2c(-c3ccc(F)c(OCc4ccccc4)c3)nc3sccn23)n1 (stereo not given) | 104%
9 | COCCOc1ccc(-c2csc(NC(C)=O)n2)cc1NS(=O)(=O)c1cccc2c(N(C)C)cccc12 | 105%
10 | COc1cc(OC)c(S(N)(=O)=O)cc1C(=O)/C=C/c1ccccc1 | 27.1%
11 | CCOC(=O)C1=C(C)N=C2Sc3ccccc3N2C1c1ccccc1 (stereo not given) | 102%
12 | N=c1c2cc(-c3ccccc3)oc2ncn1/N=C/c1ccccc1 | 83.5%
13 | N#Cc1c(-c2ccccc2)cc(-c2c[nH]c3ccccc23)nc1-c1c[nH]c2ccccc12 | 103%
14 | C/C(=C(/c1ccc(O)cc1)c1ccc(OCCN2CCCC2)cc1)c1ccc(Cl)cc1 | 60.1%
15 | COc1cccc(/C=C/C(=O)c2ccc(NC(=O)COc3cccc4cccnc34)cc2)c1 | 103%
16 | C#C[C@]1(O)CC[C@H]2[C@@H]3CC=C4c5sc(Nc6cccc(C)n6)nc5CC[C@]4(C)[C@H]3CC[C@@]21C | 56.4%
17 | Cc1ccc(NC(=O)c2cccc(CN3CCN(C)CC3)c2)cc1Oc1ccc(-c2[nH]nc3ncnc(N)c23)cc1 | 80.8%
18 | O=C(/C=C1\C=CN(CCCCCCF)c2ccccc21)n1ccc2ccccc21 | 99.3%
19 | O=C(/C=C/c1cccc(O)c1)c1ccc(O)cc1 | 91.4%
20 | Cc1ccc(NC(=O)c2cc(/C=C/C(=O)NO)cc(C(F)(F)F)c2)cc1Nc1nccc(-c2cccnc2)n1 | 17.4%

Row | SMILES | growth
21 | CN(C)C(=O)C1=NC(CO)C(=O)N(c2ccc(Cl)cc2)N1 (stereo not given) | 96.5%
22 | COc1cc(O)c2c(c1)[C@H]1O[C@@H]1C[C@H](O)[C@H](O)C(=O)/C=C\C[C@H](C)OC2=O | 61.5%
23 | COc1ccc(NC(=O)Cn2cc(CN3C(=O)c4ccc([N+](=O)[O-])cc4C3=O)nn2)cc1 | 115%
24 | O=C(COc1cccc2cccnc12)Nc1ccc(C(=O)/C=C/c2ccc(Cl)cc2)cc1 | 105%
25 | CCN1C(=O)N(CC)C2SC(N/N=C/c3cccs3)=NC21 (stereo not given) | 43.6%
26 | Oc1ccc(-c2nnc(SCc3ccc(O)c4ncccc34)o2)cc1 | 27.1%
27 | COc1cc2oc(-c3cccc(NC(=O)c4cc(NC(=O)[C@H](C)NC(=O)OC(C)(C)C)ccc4C)c3)cc(=O)c2c(OC)c1OC | 110%
28 | O=S(=O)(Nc1ccc(C2CC2)cc1)c1ccc(-c2cnc(C3CC3)o2)cc1 | 94.2%
29 | Cc1cc(O)c2c(c1)C(=O)C(c1c(C)cc3c(c1O)C(=O)C=CC3=O)=CC2=O | 117%
30 | Cc1cc(Cl)cc(NS(=O)(=O)c2ccc(-c3cnc(C4CC4)o3)cc2)c1 | 43.6%
31 | O=C1c2c(c3c4cc(Br)ccc4[nH]c3c3ccc4ccccc4c23)C(=O)N1CCN1CCCCC1 | 99.8%
32 | Oc1ccc(CSc2nnc(-c3ccc(Br)cc3)o2)c2cccnc12 | 89.6%
33 | O=C1[C@H]2Cc3c([nH]c4ccccc34)[C@@H](c3c(Cl)cccc3Cl)N2C(=O)CN1C1CCN(Cc2ccccc2)CC1 | 107%
34 | CCOC(=O)c1c(NCC(=O)Nc2cccc([N+](=O)[O-])c2)sc2c1CCCC2 | -45.6% (active)
35 | CN(c1ccc(Cl)cc1)S(=O)(=O)c1ccc(-c2cnc(C3CC3)o2)cc1 | 38.3%
36 | COc1cc([C@H]2OC[C@H]3[C@@H]2CO[C@@H]3c2ccc(O)c(OC)c2)ccc1O | 86.6%
37 | N#C/C(=C\c1ccc2ccccc2c1)C(=O)Nc1sc2c(c1C#N)CCC2 | 111%
38 | O=[N+]([O-])c1ccc(-c2nnc(SCc3ccc(O)c4ncccc34)n2-c2ccccc2)cc1 | 73.9%
39 | Oc1ccc(CSc2nnc(-c3ccc(Cl)cc3)o2)c2cccnc12 | 73.1%
40 | Oc1ccc(CSc2nnc(-c3ccncc3)n2-c2ccccc2)c2cccnc12 | 45.7%
